In PubChem BioAssay AID1421 (Emory University Molecular Libraries Screening Center, 2008):
Among all 1,300 compounds or so, about 140 (11%) were called active. No rule for the calls is given here. Only a sample is shown. Results with a measured potency or affinity are listed apart.

Each compound was assayed against Prostaglandin E2 receptor EP2 subtype (Homo sapiens) (UniProt P43116) (assay: compounds shifting PGE2 potency at EP2 – cell-based, human EP2, PGE2 EC50 shift, dose response (AID 1421)). Details: EP2-expressing cells, PGE2 EC50 shift by compound; at 20 µM.
Sequence of Prostaglandin E2 receptor EP2 subtype (Homo sapiens) (P43116 whole entry, looked up): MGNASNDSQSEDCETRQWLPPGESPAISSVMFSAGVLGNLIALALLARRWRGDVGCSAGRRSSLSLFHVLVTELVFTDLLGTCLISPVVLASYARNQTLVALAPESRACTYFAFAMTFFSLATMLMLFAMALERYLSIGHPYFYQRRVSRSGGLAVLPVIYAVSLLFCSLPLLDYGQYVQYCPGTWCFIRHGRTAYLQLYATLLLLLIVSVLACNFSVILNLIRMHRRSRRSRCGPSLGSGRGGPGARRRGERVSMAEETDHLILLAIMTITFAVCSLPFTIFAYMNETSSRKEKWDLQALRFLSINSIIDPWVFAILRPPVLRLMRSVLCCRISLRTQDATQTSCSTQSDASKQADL

PGE2 EC50 with compound, inactive:
CCCSc1nc(N2CCOCC2)c2c(c1C#N)CCCC2 340 pM
Cc1ccc2cccc(NC(=O)c3ccc(Br)o3)c2n1 120 pM
Cc1cccc(-c2nc(=S)c3c(n2Cc2ccco2)CCCC3)c1 550 pM
CN(CC(=O)Nc1ccccc1Oc1ccccc1)Cc1ccccc1F 300 pM
COc1ccccc1CN(C)CC(=O)Nc1ccccc1-c1ccccc1 720 pM
CC(C)c1nc(SCc2c(F)cccc2Cl)c2c(=O)n(C)c(=O)n(C)c2n1 230 pM
CC1CN(c2nc3ccccc3cc2-c2ccccc2)CC(C)O1 (stereo not given) 310 pM
CCCCn1c(-c2csc(CCC)c2)n[nH]c1=S 430 pM
CCCc1cc(-c2n[nH]c(=S)n2Cc2ccccc2)cs1 760 pM
Cc1ccc(C(=O)N2N=C(c3ccccc3)CC2(O)C(F)(F)F)o1 (stereo not given) 310 pM
CCOc1cc(/C=N/NC(N)=O)ccc1OC(=O)c1ccc(C)cc1 420 pM
Cc1ccc2nc(-c3ccncc3)cc(-c3ccccc3)c2c1 170 pM
Nc1nc(Cc2ccccc2)nc(Cc2ccccc2)c1-c1ccccc1 430 pM
CC(C)c1ccc(OCC(=O)NC(=S)Nc2ccc3c4c(cccc24)CC3)cc1 18600 pM
Nn1cnc2c(c1=O)C1(CCCCC1)Cc1ccccc1-2 340 pM
O=c1c2c(n3nnnc3n1-c1ccccc1)-c1ccccc1CC21CCCC1 770 pM
CCCn1c(SCC(=O)Nc2sc(C)c(C)c2C(=O)OCC)nc2c1c(=O)n(C)c(=O)n2C 470 pM
CCCCN1C=C(C(=O)OC)C(c2ccccc2Cl)C(C(=O)OC)=C1 380 pM
COc1ccc(C(=O)c2cnc3ccccc3c2-c2ccccc2)cc1 790 pM
CCCCOc1c(Br)cc(/C=N/O)cc1OCC 480 pM
COC(=O)c1c(NC(=O)CSc2nnc(-c3cccnc3)n2Cc2ccco2)sc(C)c1C 690 pM
O=C(CSc1nnc(-c2cc3ccccc3cc2O)n1Cc1ccco1)c1ccc(F)cc1 830 pM
CC(=O)c1ccc(S(=O)(=O)NCCCC(=O)NCCc2ccccn2)cc1 920 pM
CC(C)Cc1nc2sc3c(=O)[nH]cnc3c2c2c1CCC2 650 pM
C#CCSc1nc(Cc2ccc(Cl)cc2)nc2ccccc12 250 pM
Cc1cc(C(=O)CSc2nc3ccccc3c(=O)n2C)c(C)n1Cc1ccc2c(c1)OCO2 290 pM
CC(C)CCn1c(N2CCN(c3cccc(Cl)c3)CC2)nc2c1c(=O)[nH]c(=O)n2C 570 pM
Clc1ccc(Cn2c(/C=C/c3ccco3)nc3ccccc32)cc1 660 pM
COc1ccc(Cn2c(-c3ccc(OC)cc3)nc3ccccc32)cc1 800 pM
N#CCSc1nc2sc3c(c2c(=O)n1C1CCCCC1)CCCC3 320 pM
